The sample as a whole holds a higher share of hits than the screen did.
Cycloheximide cs = counter-screen hit for Shiga toxin inhibitors, cycloheximide | cell reporter, cycloheximide protein synthesis inhibition counterscreen | max response, % | hit rate 12% among 300,000; in the data active = max response mostly above about 13%, no sharp cut-off; inactive = mostly below about 14%; also: read at 38.3 µM for the half of the compounds with a filed dose; 0% is about no effect
SARS PLpro yeast = blocks SARS-CoV papain-like protease in a yeast assay; S. cerevisiae expressing SARS-CoV PLpro, growth rescue; Potency, µM (top dose mostly 32.9 µM), without a hit: top-dose activity, positive = growth rescue, actives largely listed as activators; hit rate 0.19% among 330,000; also: potency is read from the fitted curve at half-maximal effect; 0% is about no effect; nearly all actives have a fitted effect of over 55% in size
LmPK inhibitor = blocks Leishmania mexicana pyruvate kinase activity; Q27686; purified LmPK, Kinase-Glo ATP luminescence, 1 h; Potency, µM (top dose mostly 57.5 µM), inactives show at the highest dose activity change, negative = inhibition, usual class: inhibitors; hit rate 0.37% among 290,000; active = well fitted curve in the direction sought with a large enough effect; inconclusive = small, poorly fitted or top-dose-only effect, or another doubt; inactive = no such curve, though single readings can be large; an effect the other way counts as inactive or inconclusive; also: potency is read from the fitted curve at half-maximal effect; % is scaled to controls: 0 for no effect and ±100 for the full control effect
Target sequence (Q27686 whole entry, looked up): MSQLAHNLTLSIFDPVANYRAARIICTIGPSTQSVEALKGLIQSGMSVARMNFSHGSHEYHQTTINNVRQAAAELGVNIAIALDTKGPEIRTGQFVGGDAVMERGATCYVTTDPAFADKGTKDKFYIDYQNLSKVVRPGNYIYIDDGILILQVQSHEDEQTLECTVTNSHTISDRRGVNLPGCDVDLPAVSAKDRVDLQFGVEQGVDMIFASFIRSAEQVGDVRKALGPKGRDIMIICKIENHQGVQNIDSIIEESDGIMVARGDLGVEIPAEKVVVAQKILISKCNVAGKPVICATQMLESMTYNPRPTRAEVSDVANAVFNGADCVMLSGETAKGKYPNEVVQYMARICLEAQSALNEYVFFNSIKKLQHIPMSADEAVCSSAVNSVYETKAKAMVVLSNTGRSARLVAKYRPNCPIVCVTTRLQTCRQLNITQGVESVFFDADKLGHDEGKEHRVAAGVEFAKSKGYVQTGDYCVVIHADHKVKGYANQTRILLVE
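Purified LmPK (0.1 nM) converted ADP (0.1 mM) to ATP with PEP (0.5 mM) in imidazole buffer pH 7.2 with KCl and MgCl2, 1 h at room temperature. ATP was read by Kinase-Glo luminescence; data normalized to uninhibited and no-enzyme controls.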
Tb PYK inh = inhibitors of Trypanosoma brucei pyruvate kinase. Q57TT1. TbPYK enzyme, Kinase-Glo Plus ATP luminescence, 45 min. Potency, µM (titrated, usually from 76.8 µM), for inactives: top-dose activity, negative = inhibition, hits mostly inhibitors. hit rate 0.12% among 410,000. AID 624173; active = well fitted curve in the direction sought with a large enough effect; inconclusive = small, poorly fitted or top-dose-only effect, or another doubt; inactive = no such curve, though single readings can be large; an effect the other way counts as inactive or inconclusive; also: potency is read from the fitted curve at half-maximal effect; % is scaled to controls: 0 for no effect and ±100 for the full control effect; nearly all actives have a fitted effect of over 50% in size
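Assay buffer: 50 mM TEA pH 7.2, 100 mM KCl, 10 mM MgCl2, 0.05% BSA, 0.01% Tween-20. Pyruvate kinase from T. brucei plus substrate met compound, then ADP (130 uM final). Luminescence was read post 45 min RT.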
Shiga inhibitor = Shiga toxin inhibition; Vero cells, Shiga toxin protein synthesis inhibition reporter; inhibition, % at 38.7 µM; hit rate 9.2% among 290,000; in the data active = inhibition mostly above about 28%, no sharp cut-off; inactive = mostly below about 43%; also: 0% is about no effect
NS1 inh = blocks influenza NS1 protein function; Potency, µM (highest dose often 46.1 µM), for the others: top-dose activity, positive = more growth; hit rate 0.4% among 270,000; also: potency is read from the fitted curve at half-maximal effect; actives are rising curves; nearly all actives have a fitted effect of over 50% in size
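Growth recovery, yeast-based: influenza A NS1 expressed in S. cerevisiae causes slow growth, and suppressors are detected by OD600. The parent strain without NS1 is used as positive control.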
* hit, by the source's call; ? = inconclusive; · = not tested or not shown; + = active, no number; [ ] = remark or other dose. Unless noted, calls follow the shape of the full dose curve.

SMILES | Cycloheximide cs | SARS PLpro yeast | LmPK inhibitor | Tb PYK inh | Shiga inhibitor | NS1 inh
Nc1ncnc2c1ncn2[C@@H]1O[C@H](CNC(=O)[C@@H](N)Cc2ccc(C(F)(F)F)cc2)[C@@H](O)[C@H]1O | · | -19% | · | 0% | · | ·
Cc1cc(=O)oc2cc(NC(=O)c3c(Cl)cnn3C)ccc12 | 6 | 1% | -7% | 13% | 22 | -3%
CC(=O)c1ccc(NC(=O)C(C)Sc2nnc3ccccn23)cc1 (centres undefined) | · | -7% | · | -4% | · | ·
COc1ccc(C2SCCN2C(=S)Nc2cccc(Cl)c2)cc1 (centres undefined) | 7 | 8% | 4% | -4% | 12 | -23%
CC(=O)N1N=C(c2ccc(Cl)cc2)OC1c1ccc(C(C)C)cc1 (centres undefined) | 30* | -7% | 0% | 5% | 110* | -43%
Cc1cc(C(=O)N/N=C/c2cccn2C)n[nH]1 | 33* | -12% | -16% | 2% | + | -1%
Cc1ccc2oc(-c3cc(NC(=O)c4cccs4)cc(C)c3O)nc2c1 | · | · | · | 3% | · | ·
COC(=O)C1=C(C)N(Cc2ccc(C)cc2)C(=O)/C1=C\c1cc(OC)c(OC)c(OC)c1 | -2 | -4% | 1% | -4% | -8 | 23%
NC(=O)c1sc2nc3c(c(-c4ccco4)c2c1N)CCC3 | -2 | -11% | -9% | -22% | -9 | -32%
Cc1cc(C(=O)Nc2sc3c(c2C#N)CCCC3)no1 | 37* | -46% | -8% | -14% | 52* | -49%
Cc1cc(Cl)ccc1NC(=O)C1CCCN1C(=O)c1cccs1 (centres undefined) | -2 | 0% | -4% | 6% | 3 | 4%
Cn1cc(C=O)c(-c2ccc3c(c2)OCCCO3)n1 | 44* | -1% | -6% | 0% | 83* | 4%
COc1ccccc1-c1n[nH]c(=S)n1Cc1ccccc1 | -1 | 5% | -25% | ? | -4 | 12%
CCOC(=O)c1sc(NC(=O)Nc2ccc(Cl)cc2)nc1C | 43* | -4% | -2% | -8% | 72* | 6%
Fc1ccc(-c2nc3c(Cl)cc(C(F)(F)F)cn3c2Cl)cc1 | 32* | -1% | 1% | -1% | + | 13%
Clc1ccc(N=C2SCCS2)cc1 | 46* | -1% | 3% | 0% | 76* | 5%
Cc1nn(-c2ccccc2)c(C)c1C(=O)OCC(=O)N(C)C1CCS(=O)(=O)C1 (centres undefined) | 33* | 0% | -28% | 2% | 61* | ·
c1ccc(SCc2nc(-c3ccccn3)no2)cc1 | 58* | -8% | -3% | -5% | 40* | -12%
CC(=O)c1ccc(NC(=O)c2ccc(-c3ccc(Cl)cc3)o2)cc1 | · | · | · | 0% | · | ·
CNC(=O)COc1ccc2oc3c(c2c1)CCCC3 | 9 | 1% | -4% | -4% | 19 | -13%
O=C(Nc1nncs1)c1ccc2c(c1)OCO2 | 22* | -2% | 1% | -3% | 55* | -5%
CC(=O)Nc1ccc(NC(=O)N2CCOCC2)cc1 | · | · | · | 3% | · | ·
O=C(C[n+]1ccccc1)c1ccc(-c2ccccc2)cc1 | -11 | -2% | 7% | 7% | -8 | ·
COc1ccc(Cl)cc1C(=O)NCc1nnnn1-c1ccccc1 | · | · | · | 2% | · | ·
CCCc1cnc(N2CCN(C(=O)c3c(-c4ccccc4)noc3C)CC2)nc1 | -2 | 0% | 6% | -2% | -14 | -1%
SMILES | Cycloheximide cs | SARS PLpro yeast | LmPK inhibitor | Tb PYK inh | Shiga inhibitor | NS1 inh
CC(C)(C)C(=O)NC(=S)Nc1cccc(C(=O)O)c1 | 45* | 0% | 1% | -3% | 84* | 0%
CN(Cc1cccc2cnccc12)C(=O)CCc1nnc(CCc2ccccc2)o1 | 37* | 0% | 4% | -1% | 47* | 3%
COc1ccc(C=C2Cc3ccccc3C2=O)cc1 | · | · | · | -10% | · | ·
Cc1sc(NC(=O)c2ccco2)c(CN2CCN(c3ccccn3)CC2)c1C | 32* | -14% | 4% | 4% | 54 | -128%
O=C(N/N=C/c1cn(-c2ccccc2)nc1-c1cc2ccccc2o1)c1cccnc1 | 53* | -7% | -1% | 4% | 106* | 16%
CCc1ccc(CCC(=O)Nc2ccccc2C(=O)O)o1 | 40* | -3% | -6% | -6% | 75* | -46%
CC1=NN(c2nc(-c3ccc(C#N)cc3)cs2)C(=O)C1 | 15 | 0% | 1% | 2% | 53* | 19%
Nc1nc(Nc2ccc(Cl)cc2Cl)nc(C(F)(F)F)n1 | 43* | -3% | 3% | 2% | 65* | -1%
CCOc1ccc(NC(=O)Cc2ccc(-n3c(C)nc4cccnc43)cc2)cc1 | · | · | · | -5%[15.4 µM] | · | ·
COC(=O)c1c(-c2cccs2)csc1NC(=O)c1ccc(Cl)cc1 | · | · | · | -29% | · | ·
Cn1c(=O)n(C)c2cc([N+](=O)[O-])c(N3CCN(C(=O)c4cccc(F)c4)CC3)cc21 | 1 | 0% | 0% | -12% | -3 | 1%
COC(=O)CN(C)C(=O)c1ccc(OC)c(OC2CCN(C(C)C)CC2)c1 | 24* | 0% | 7% | -2% | 30* | 9%
CC(NCc1ccccc1)c1ccccc1O (centres undefined) | -3 | 1% | -11% | -6% | -2 | 5%
CN(C)S(=O)(=O)c1ccc(C(=O)Nc2nnc(SCc3ccccc3)s2)cc1 | 5 | -7% | 0% | 8% | 1 | 8%
O=C(CCN1CCN(c2ccccc2F)CC1)Nc1ccccc1F | 18* | ? | -7% | -1% | 34 | -3%
COc1ccc2nc(-c3ccccc3)[nH]c2c1 | 57* | -24% | 16µM* | -22% | 73* | -44%
O=C(CSc1nc2ccccc2n1Cc1ccccc1Cl)N/N=C/c1ccccc1C(=O)O | 17* | -1% | 0% | -23% | 39 | ?
Nc1ncccc1C(=O)OCC(=O)N1CCN(S(=O)(=O)c2ccc(Cl)cc2)CC1 | · | -2% | · | 0% | · | ·
CSc1ccccc1OCc1cc(C(=O)N(C)Cc2ccc3nsnc3c2)no1 | 52* | -2% | -1% | -7% | 100* | -8%
CN(C(=O)COC(=O)c1cc2ccccc2oc1=O)C1CCCCC1 | · | 0% | · | 1% | · | ·
CC1=CC2=NC(=O)CC(C)(C(=O)N(CC(=O)NC3CCCC3)Cc3ccccc3)N2C=C1 (centres undefined) | -1 | -1% | 9% | 4% | 15 | 2%
CC(C)(C)C(=O)N1CCN(c2nc3ccc(Cl)cc3s2)CC1 | 19* | -2% | -1% | -3% | 80* | -8%
COc1ccccc1NC(=O)NC1(C)CCS(=O)(=O)C1 (centres undefined) | -2 | -3% | 0% | 0% | 16 | -7%
Cc1cccn2cc(COc3ccc(-c4ccccc4)cc3)nc12 | 71* | -28% | -29% | -8% | 68* | ·
CN(C(=O)CSc1ncnc2sc3c(c12)CCCC3)C1CCS(=O)(=O)C1 (centres undefined) | · | 5% | · | -4% | · | ·

Source: PubChem
